This passage reports sensor-assay potency score (higher = more potent) results from the OligoGym collection.
Note: reference of the scale not given here.

One assay concerns the target PLEKHA8. The assay can be described thus: pooled miR-30 sensor sort-seq; sequence = guide strand. Particulars: shRNA.
In turn, TTCACAAGTGCTCAACTCCATT returned a sensor-assay potency score (higher = more potent) of -1.47.

TTCAGCAAACTCTTTCTCCTTC returned a sensor-assay potency score (higher = more potent) of 0.589.

Turning to TAGGGCTGTCTGGATATCCTTC, the sensor-assay potency score (higher = more potent) is -0.391.

Take TTGAATTTCACAGACTGCCATT: the sensor-assay potency score (higher = more potent) is -0.888.

In turn, TAATAGGACAATATTCCCCCAC had a sensor-assay potency score (higher = more potent) of -0.473.

For the sequence AATATTTCCAACAAGATCCATC, the sensor-assay potency score (higher = more potent) was -1.17.

Sequence TTTCCAACAAGATCCATCTTAA returned a sensor-assay potency score (higher = more potent) of -0.407.

For TATCTACAGAATGAACTTGAAT, the sensor-assay potency score (higher = more potent) is -1.22.

As for TAATATTTCCAACAAGATCCAT, the sensor-assay potency score (higher = more potent) is -0.589.

Take TTCCATTCCATCTTCCTTCCTT: the sensor-assay potency score (higher = more potent) was 0.675.

Sequence ATTATCTACAGAATGAACTTGA gave a sensor-assay potency score (higher = more potent) of 1.24.

ATTTCCAACAAGATCCATCTTA gave a sensor-assay potency score (higher = more potent) of 0.673.

The target of another assay is PLEKHB1. The assay is described as above. To be noted: shRNA.
Sequence TAGGGCGGTCCGTAGTAGCTGC gave a sensor-assay potency score (higher = more potent) of -0.166.

Consider TCGTAGTAGTCTTGGTACGGGC, for which the sensor-assay potency score (higher = more potent) was -1.27.

For the sequence TGAAGTGGATGAGCACACGGTC, the sensor-assay potency score (higher = more potent) was -1.12.

For TTCCCGTAGGTTCACAGTCAGC, the sensor-assay potency score (higher = more potent) is -1.99.

TAGTAGCTGCGGACATACGTGG showed a sensor-assay potency score (higher = more potent) of -1.12.

For the sequence TCTGTCTCCACAGCCAGCCGCC, the sensor-assay potency score (higher = more potent) was -1.23.

Turning to TCATCCTTGGTCTCCGCACAGA, the sensor-assay potency score (higher = more potent) is -1.23.

With TATGTCACGGACATTGAAGTGG, the sensor-assay potency score (higher = more potent) is -0.329.

For the sequence TTGAAGTGGATGAGCACACGGT, the sensor-assay potency score (higher = more potent) is -0.311.

In turn, TAGTAGTCTTGGTACGGGCTGT gave a sensor-assay potency score (higher = more potent) of -0.059.

For the sequence TAGGGCATCATCCTTGGTCTCC, the sensor-assay potency score (higher = more potent) was -0.411.

For TCTCATCGTGGTAGTATCCCAG, the sensor-assay potency score (higher = more potent) is -0.247.

A further assay has as its target PLEKHJ1. The assay is described as above. Particulars: shRNA.
Take TCAGGGTCCTCAATGAAGCTGA: the sensor-assay potency score (higher = more potent) was -0.114.

TTCGTTCCTGTAGAAGATGAGG yielded a sensor-assay potency score (higher = more potent) of -0.827.

In turn, TAGAAGATGAGGCTTCTCCGCA displayed a sensor-assay potency score (higher = more potent) of -0.0375.

The sequence TTGAACAGAACAAGCACCCTGG had a sensor-assay potency score (higher = more potent) of 0.692.

For the sequence TTATTTGAACAGAACAAGCACC, the sensor-assay potency score (higher = more potent) was -0.886.

For the sequence TTTGAACAGAACAAGCACCCTG, the sensor-assay potency score (higher = more potent) is 0.823.

On to TATGCCGAACTGTTCCAGGGGG, for which the sensor-assay potency score (higher = more potent) was -0.541.

TTCCTGTAGAAGATGAGGCTTC: the sensor-assay potency score (higher = more potent) worked out at 0.247.

TTTATTTGAACAGAACAAGCAC came in with a sensor-assay potency score (higher = more potent) of 0.502.

Consider ATGAACTCGTAGCTGGCCCGAC, for which the sensor-assay potency score (higher = more potent) was -0.947.

Sequence TGACACTGCTCCTCGCTGCTGC came in with a sensor-assay potency score (higher = more potent) of -0.0748.

Regarding TGTACATTCATTCAGCACGGGG, the sensor-assay potency score (higher = more potent) is -1.25.

The next assay deals with PLEKHN1. The description is as above. To be noted: shRNA.
The sequence TTCTCCTCCAGGTTGATGTGGA returned a sensor-assay potency score (higher = more potent) of -0.466.

The sequence TTCTTGGAGAGCAAGTAGGGGC gave a sensor-assay potency score (higher = more potent) of -0.773.

TAGCAGTCGCTGACATCCTGGC gave a sensor-assay potency score (higher = more potent) of -0.66.

The sequence TTGAACACACTCAGGAATGGCT showed a sensor-assay potency score (higher = more potent) of -0.516.
